ELG1 repair inh: qHTS screen for small molecules that inhibit ELG1-dependent DNA repair in human embryonic kidney (HEK293T) cells expressing luciferase-tagged ELG1; 330,000 tested, 2.3% active; HEK293T ELG1-luciferase reporter, luminescence, 16 h; DNA damage induced by 5-fluorouridine; AID 504467, 2011; Potency, µM (doses to about 46.1 µM), for the others: top-dose activity change, negative = inhibition, most hits filed as inhibitors; further: on the % scale 0 is the no-effect control and ±100 the full control effect; nearly all actives have a fitted effect of over 55% in size
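HEK293T cells expressing luciferase-tagged ELG1 (2,000/well) received 5-Fluorouridine plus compound or DMSO for 16 hr at 37 °C. Luciferase was read by ONE-Glo luminescence after 30 min at room temperature.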
MCF10A rerep: A quantitative high throughput screen for small molecules that induce DNA re-replication in MCF 10a normal breast cells. MCF 10A DNA re-replication, Hoechst nuclear intensity, 48 h. Potency, µM (doses to about 46.1 µM), inactives show top-dose activity, positive = re-replication, most hits filed as activators. 350,000 tested, 2.9% active. AID 624296, 2012; further: % of control where 0% means no effect; nearly all actives have a fitted effect of over 50% in size
SW480 rereplic: A quantitative high throughput screen for small molecules that induce DNA re-replication in SW480 colon adenocarcinoma cells. SW480 DNA re-replication, Hoechst DNA content imaging, 48 h. Potency, µM (titrated, usually from 46.1 µM), for the others: top-dose re-replication activation, most hits filed as activators. 340,000 tested, 1.8% active. AID 624297, 2012; further: % of control where 0% means no effect; nearly all actives have a fitted effect of over 55% in size
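SW480 cells exposed to compounds for 48 hr at 37 C, 5% CO2, then Hoechst-stained 40 min. Nuclear DNA content imaged by fluorescence scanning (405 nm excitation, 500-530 nm emission); re-replication scored as increased high-intensity nuclei.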
KB-3-1 cytotox: qHTS assay for MDR1-selective chemotherapeutics: Primary screen using the parental adenocarcinoma cell KB-3-1. KB-3-1 viability, CellTiter-Glo ATP luminescence, 72 h. 400,000 tested, 1.4% active. Potency, µM (doses to about 46.1 µM), hits mostly cytotoxic. AID 1347075, 2019; further: on the % scale 0 is the no-effect control and ±100 the full control effect; nearly all actives have a fitted effect of over 60% in size
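Cells are dispensed, compounds pinned in, plates held at 37 °C for 72 h, then CellTiter-Glo is added and luminescence read after 10 minutes. Cell line: parental KB-3-1 in phenol-red-free DMEM, 10% FBS.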
KB-V1 cytotox: qHTS assay for MDR1-selective chemotherapeutics: Primary screen using the drug-selected MDR subline cells KB-V1; KB-V1 MDR cells viability, CellTiter-Glo, 72 h; 400,000 tested, 3.4% active; Potency, µM (highest dose often 46.1 µM), actives largely listed as cytotoxic; further: on the % scale 0 is the no-effect control and ±100 the full control effect; nearly all actives have a fitted effect of over 60% in size
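Cytotoxicity via CellTiter-Glo luminescence after 72 h compound exposure at 37 degrees C. Cells: drug-selected KB-V1 line, DMEM phenol-red free plus 10% FBS. Compounds tested at multiple concentrations; normalized data fitted to concentration-effect curves.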
* hit, by the source's call; i = inactive; ? = inconclusive; . = not tested or not shown. Shown are actives, neighbours in structure and some others; about 8.1% of the full set was active somewhere. The call rests on the fitted dose curve; in most records, active means well fitted curve in the direction sought with a large enough effect; inconclusive means small, poorly fitted or top-dose-only effect, or another doubt; inactive means no such curve, though single readings can be large; an effect the other way counts as inactive or inconclusive. Potency means the concentration at half of the fitted maximal effect.

SMILES | ELG1 repair inh | MCF10A rerep | SW480 rereplic | KB-3-1 cytotox | KB-V1 cytotox
O=C(Cc1ccccc1)NCc1ccc(-n2cccc2)cc1 | -3% | 10µM* | 6.5µM* | ? | i
CN(C)S(=O)(=O)c1ccc(S(=O)(=O)N2CCCC(C(=O)NC3CCCC3)C2)cc1 (stereo not drawn) | -8% | 17% | 0% | i | i
CSc1nc2cc(S(=O)(=O)N3CCOCC3)ccc2s1 | 15% | -4% | -9% | ? | i
Cc1ccc2nc(CC(O)(c3ccccc3)c3ccccc3)ccc2c1 | . | . | . | i | i
O=C(CCCCn1c(=O)c2ccccc2n(Cc2ccc(F)cc2)c1=O)NCc1ccco1 | ? | 18µM* | ? | 12µM* | 5.8µM*
Clc1ccc(Cn2ncc3c(NCCN4CCOCC4)ncnc32)cc1 | -19% | 10% | -10% | i | 21µM*
CN(C)N1C(N)=C(C#N)C(c2cccc3ccccc23)C2=C1CC(c1ccccc1)CC2=O (stereo not drawn) | 16µM* | 15µM* | ? | 13µM* | 21µM*
CC(=O)Nc1cc2c(c(Cl)c1Cl)-c1ccccc1C2=O | . | ? | 5% | i | i
Cc1cc(-c2ccccc2)nc2oc3c(c12)NC(=O)CN(c1ccccc1)C3=O | -10% | 4% | 15µM* | i | ?
COc1ccc(C(=O)c2cc(C(C)=O)c(Nc3ccccc3)s2)cc1 | ? | -6% | ? | ? | 16µM*
O=C(N/N=C/c1ccc[nH]1)c1c[nH]c2ccccc12 | ? | 11% | 7.3µM* | i | i
CC(C(=O)Nc1cccc(C#N)c1)N(C)CCOc1ccccc1 (stereo not drawn) | -4% | 4% | -4% | i | i
CC1CCN(S(=O)(=O)c2ccc3c(c2)C(=NO)c2cc(S(=O)(=O)N4CCC(C)CC4)ccc2-3)CC1 | 5.2µM* | 0.52µM* | ? | ? | i
S=c1[nH]nc(C2CCCCC2)n1/N=C/c1ccc(Br)s1 | 10% | 18µM* | ? | i | i
COc1ccc(CCC(=O)Nc2cc([N+](=O)[O-])ccc2OC)cc1 | -2% | -51% | -15% | i | 21µM*
COc1ccc(NC(=O)c2cc(-c3ccccc3)nc3c2cnn3C(C)C)cc1 | ? | ? | ? | ? | i
CCc1nnc(NC(=O)CC23CC4CC(CC(C4)C2)C3)s1 | 27% | -6% | -2% | i | i
O=C(Nc1ccc(S(=O)(=O)Nc2nccs2)cc1)c1cccc(N2C(=O)c3ccccc3C2=O)c1 | 4% | -2% | -10% | i | i
Cc1c(NCc2cc(Cl)ccc2O)c(=O)n(-c2ccccc2)n1C | -1% | 0% | -1% | i | i
CN(CC(=O)Nc1cccc(S(=O)(=O)N2CCOCC2)c1)CC(=O)Nc1ccc(Cl)c(C(F)(F)F)c1 | 13µM* | 22% | 3% | ? | ?
Cc1ccccc1/C=N/Nc1ncnc2nc[nH]c12 | ? | 0% | 18µM* | i | i
CCc1cc(C(=O)N/N=C/c2ccc(O)cc2)c2ccccc2n1 | -14% | 23µM* | ? | ? | i
CC(C)(CN1CCNCC1)NS(=O)(=O)c1ccc(Cl)cc1 | 11% | 12µM* | 4% | 21µM* | i
O=C(/C=C/c1ccco1)NC(=S)Nc1cccc(-c2nc3ccccc3s2)c1 | . | 5.8µM* | ? | 8.2µM* | 6.5µM*
Cc1cc(C(=O)CN2C(=O)C(=O)N(Cc3ccccc3)C2=O)c(C)n1Cc1ccc(F)cc1 | 8% | 5.2µM* | ? | ? | i
SMILES | ELG1 repair inh | MCF10A rerep | SW480 rereplic | KB-3-1 cytotox | KB-V1 cytotox
O=C1CN(C(=O)CCN2CCOCC2)C(c2ccccc2)c2cc(Br)ccc2N1 (stereo not drawn) | -3% | -16% | -2% | i | i
Cc1nc(N2CCC(C)CC2)c2c(C)c(C(=O)Nc3cccc(C(F)(F)F)c3)sc2n1 | -16% | 21µM* | ? | i | i
O=c1oc2ccc3ccccc3c2cc1-c1nnc(-c2ccccc2)o1 | ? | 1µM* | 1% | i | ?
COc1ccc(/C=C/C(=O)c2ccccc2O)cc1CN1CCOCC1 | ? | ? | ? | ? | i
COc1ccc(NC(=O)CN(c2ccc(C)cc2)S(=O)(=O)c2c(C)nn(C)c2C)cc1 | 4% | -1% | 13% | i | i
CN(c1cccc(Cl)c1)S(=O)(=O)c1cccc(C(=O)NC2=NCCS2)c1 | ? | ? | ? | 23µM* | 21µM*
O=C(/C=C/c1ccccc1)c1ccc2c(c1)OCO2 | ? | ? | ? | i | i
CCC1CCCCN1c1cc(C)nc2cc(-c3cccc(C)c3)nn12 (stereo not drawn) | -19% | 3.5µM* | ? | i | i
COc1cccc(C(=O)/C=C/c2ccc(OCC#N)c(OC)c2)c1 | ? | 9.2µM* | 23µM* | ? | ?
CC1(C(=O)NS(=O)(=O)Cc2cccc(Cl)c2)CCN1C(=O)C1CCCCC1 (stereo not drawn) | . | . | . | i | i
CC(=O)Nc1ccc(CN(C)CC2CCCN(CCc3cccc(C(F)(F)F)c3)C2)cc1 (stereo not drawn) | -3% | ? | ? | i | i
Cc1cc[n+](C2=C([O-])c3ccccc3C(=O)/C2=N\S(=O)(=O)c2cccs2)cc1C | 23µM* | 21µM* | ? | i | i
COc1ccc(CNC(=O)c2cn(Cc3ccccc3F)c(=O)s2)cc1 | . | . | . | i | ?
O=C(NC1(C(F)(F)F)N=C(c2ccccc2)NC1=O)c1ccccc1F (stereo not drawn) | 2% | ? | 1% | i | i
COc1ccc(/C=N/NC(=O)c2nnn(-c3nonc3N)c2-c2cccc(OC)c2)cc1 | 3% | 1% | -12% | ? | i
Cc1cc(NC(=O)c2ccc(S(=O)(=O)N(C)C)cc2)no1 | ? | -4% | -5% | i | i

Bioassay records: PubChem BioAssay, National Center for Advancing Translational Sciences (NCATS)
